Measurements as given in PubChem BioAssay (NCATS).
Results filed as inconclusive are left out. Activity calls are given as the source filed them. Calls come from the whole dose curve; as a rule, active = well fitted inhibition curve with a large enough effect; inconclusive = small, poorly fitted or top-dose-only effect; inactive = flat fitted curve, though single readings scatter.

Target: Phospholipid hydroperoxide glutathione peroxidase GPX4 (Homo sapiens) (UniProt P36969)
Assay: Primary qHTS Assay for Inhibitors of Recombinant Selenoprotein Glutathione Peroxidase 4 (GPX4) (AID 1845192); note: nearly all actives have a fitted effect of over 65% in size; for activity change, negative = inhibition: % is set by controls: 0 for no effect and ±100 for the full control effect
Conditions: recombinant GPX4, GR-coupled NADPH fluorescence, 15 min; series mostly up to 50 µM; activity change, negative = inhibition: at the top concentration
How it was run: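 GR-coupled readout: 100 nM GR, 1 mM GSH, 0.5 mM NADPH; NADPH fluorescence (ex 340/em 450 nm) read at t=0 and after 15 min RT. GPX4 200 nM, preincubated 30 min with compound; substrate 0.5 mM CHP.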

Chain of Phospholipid hydroperoxide glutathione peroxidase GPX4 (Homo sapiens) (P36969 whole entry, looked up): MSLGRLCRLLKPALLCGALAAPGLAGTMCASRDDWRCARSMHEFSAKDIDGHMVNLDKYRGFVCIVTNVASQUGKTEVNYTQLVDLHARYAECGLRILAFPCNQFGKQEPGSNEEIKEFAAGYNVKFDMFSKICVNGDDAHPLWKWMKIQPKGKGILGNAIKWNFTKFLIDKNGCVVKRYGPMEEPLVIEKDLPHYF

SMILES | activity change, negative = inhibition | Potency | outcome
C=C1CCC2C(C)(C)C(O)CCC2(C)C1CCC(C)CCOC(=O)CCC(=O)O (stereo not drawn) | -22.2% [at 27.8 µM] (inactive) |  | 
OCc1ccccc1O[C@@H]1O[C@H](CO)[C@@H](O)[C@H](O)[C@H]1O |  | inactive | 
COc1cc(CC(COC2OC(CO)C(O)C(O)C2O)c2cc(/C=C/CO)cc(OC)c2O)ccc1O (stereo not drawn) | -10.5% [at 27.8 µM] (inactive) |  | 
CC(/C=C/C1(O)C2(C)COC1(C)CC(=O)C2)O[C@@H]1O[C@H](CO)[C@@H](O)[C@H](O)[C@H]1O (stereo partly drawn) | 2.3% [at 27.8 µM] (inactive) |  | 
CN1C(=O)c2ccccc2-n2c(nc3ccccc3c2=O)[C@@]12O[C@H]2c1ccccc1 | 0.768% [at 27.8 µM] (inactive) |  | 
CC1OC(OC2C(C)OC(OC3C(OC(=O)/C=C/c4ccc(O)cc4)C(CO)OC(OC4(COC(=O)/C=C/c5ccc(O)cc5)OC(CO)C(O)C4O)C3OC3OCC(O)(CO)C3O)C(O)C2O)C(O)C(O)C1O (stereo not drawn) | -9.89% [at 15.3 µM] (inactive) |  | 
N[C@@H](CC(=O)N1CCn2c(nnc2C(F)(F)F)C1)Cc1[nH]nc2c(F)c(F)ccc12 | 3.5% (inactive) |  | 
COC(=O)C1=CO[C@@H](O[C@@H]2O[C@H](CO)[C@@H](O)[C@H](O)[C@H]2O)[C@@H]2[C@@H](C)[C@@H](O)C[C@H]12 |  |  | inactive [at 27.8 µM]
CCn1cc(C2=NOC(C(=O)Nc3c(C)n(C)n(-c4ccccc4)c3=O)C2)c(C)n1 (stereo not drawn) | 3.36% (inactive) |  | 
CCC(NC(=O)CC(NC(=O)C(CO)NC(=O)C(CC)NC(=O)c1ccc[nH]1)c1ccccc1)C(=O)O (stereo not drawn) |  |  | inactive [at 15.3 µM]
CC(C)=CCCC1(C)Oc2cc3c(c4c2C2C(O4)C(C)(O)CCC21)CN(C(CCC(=O)O)C(=O)O)C3=O (stereo not drawn) | -4.87% [at 27.8 µM] (inactive) |  | 
O=S(=O)(Nc1ccc(C(O)(C(F)(F)F)C(F)(F)F)cc1)c1cccs1 | -5.61% (inactive) |  | 

Target: Luciferin 4-monooxygenase (Photinus pyralis) (UniProt P08659)
Assay: Primary firefly luciferase (FLuc) qHTS assay for identification of artifact compounds. (AID 1845220); note: nearly all actives have a fitted effect of over 60% in size;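 for activity change, negative = inhibition: plate controls were DMSO vehicle for no effect and no enzyme for full effect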
Conditions: purified firefly luciferase, luminescence, 5 min; series mostly up to 54.1 µM; activity change, negative = inhibition: at the top concentration
How it was run: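 qHTS, 15 min compound preincubation with substrate (10 uM luciferin, 10 uM ATP) at RT, then 10 nM FLuc; 5 min; luminescence; % inhibition vs no-enzyme/DMSO controls, 4-parameter Hill fit.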

SMILES | activity change, negative = inhibition | outcome | Potency
CCCC(N[C@@H](C)C(=O)N1[C@H](C(=O)O)C[C@@H]2CCCC[C@@H]21)C(=O)OCC (stereo partly drawn) | -1.55% (inactive) |  | 
O=C(O)CCc1cccc(O[C@@H]2O[C@H](CO)[C@@H](O)[C@H](O)[C@H]2O)c1O | 0.402% (inactive) |  | 
CCOC(=O)c1ccnc(CNCC(=O)N(CC)CCN(C)C)c1 | -4.69% (inactive) |  | 
CC(=O)O[C@@H]1[C@H](O[C@@H]2OC[C@](O)(CO)[C@H]2O)[C@@H](O[C@@H]2O[C@@H](C)[C@H](O)[C@@H](O)[C@H]2O)[C@H](OC(=O)[C@]23CCC(C)(C)C[C@H]2C2=CCC4[C@@]5(C)C[C@H](O)[C@H](O[C@@H]6O[C@H](C(=O)O)[C@@H](O)[C@H](O)[C@H]6O)[C@@](C)(C(=O)O)C5CC[C@@]4(C)[C@]2(C)CC3)O[C@@H]1C (stereo partly drawn) | 3.99% [at 11.6 µM] (inactive) |  | 
CC1(C)OC(=O)C(OCC2CC2)=C1c1ccc(S(C)(=O)=O)cc1 | 4.88% (inactive) |  | 
CC(=O)O[C@H]1CC[C@@]2(CI)C(=CC[C@@H]3[C@@H]2CC[C@]2(C)[C@@H]([C@H](C)CCCC(C)C)CC[C@@H]32)C1 | 3.6% [at 11.6 µM] (inactive) |  | 
c1ccc(Cc2ncc3c(n2)CCNCC3)cc1 | -2.75% (inactive) |  | 
CC[C@H](/C=C/[C@@H](C)[C@H]1CC[C@H]2[C@@H]3CC=C4C[C@@H](O)CC[C@]4(C)[C@H]3CC[C@]12C)C(C)C | 2.1% [at 6.45 µM] (inactive) |  | 
O=C(/C=C/c1ccc(O)cc1)OCC1=C[C@@H](O)[C@@H]2C=CO[C@@H](O[C@@H]3O[C@H](CO)[C@@H](O)[C@H](O)[C@H]3O)[C@H]12 | 1.1% [at 25.7 µM] (inactive) |  | 
C=CC(C)(O)CC/C=C(\C)C(=O)OCC1OC(OC2CCC3(C)C(CCC4(C)C3CC=C3C5CC(C)(C)C(O)CC5(C(=O)O)CCC34C)C2(C)C)C(O)C(OC2OC(CO)C(O)C(OC3OC(CO)C(O)C(OC4OC(COC5OC(CO)C(O)C(O)C5O)C(O)C(O)C4O)C3O)C2O)C1O (stereo not drawn) |  | inactive [at 11.6 µM] | 
CC1=C(CC(=O)O)c2cc(F)ccc2C1=Cc1ccc(S(C)(=O)=O)cc1 |  | inactive | 
CC1(C)CC[C@]2(C(=O)O[C@@H]3O[C@H](CO)[C@@H](O)[C@H](O)[C@H]3O)CC[C@]3(C)C(=CCC4[C@@]5(C)C[C@@H](O)[C@H](O)C(CO)(CO)C5CC[C@]43C)C2[C@@H]1O (stereo partly drawn) |  | inactive [at 25.7 µM] | 
NS(=O)(=O)NCCNc1nonc1C(=Nc1ccc(F)c(Br)c1)NO |  |  | inactive
COc1cc(CCc2ccccc2)c(C(=O)O)c2c1CC(C(C)(C)O)O2 (stereo not drawn) | -2.48% (inactive) |  | 
C[C@@H]1CC[C@]2(C)C3(C)CC[C@@]2(OC3=O)[C@@]12C[C@H](c1ccoc1)OC2=O |  | inactive | 
COC(=O)CC[C@@H](C)[C@H]1CC[C@H]2[C@@H]3CC(=O)[C@H]4C[C@H](OC(C)=O)CC[C@]4(C)[C@H]3CC[C@]12C |  | inactive | 
